Type in all cases: functional
Assay [1] concerns Plasmodium falciparum. The assay is described as follows: GSK_TCMDC: Inhibition of Plasmodium falciparum 3D7 in whole red blood cells, using parasite LDH activity as an index of growth. Test compounds present at 2uM.
In assay [2] the test system is Plasmodium falciparum. The assay is described as follows: GSK_TCMDC: Inhibition of Plasmodium falciparum Dd2 in whole red blood cells, using parasite LDH activity as an index of growth. Test compounds present at 2uM.
The subject of a further assay is HepG2. The assay is described as follows: GSK_TCMDC: Percent inhibition of human HepG2 cell line. Test compounds present at 10uM.

The Inhibition is the percentage by which the read-out fell short of the control. A high value points to a strong effect.

On to `COc1ccccc1CNC(=O)c1cc(Br)cc(N2CCN(c3ccncc3)CC2)c1.O=C(O)C(F)(F)F`, for which the Inhibition with Plasmodium falciparum [1] was 95%; with Plasmodium falciparum [2], 76%; with HepG2, 43%.

As to `CC1CCc2sc(-c3nnc(SC(C)C(=O)N4CCCC4)o3)cc2C1` (configuration not stated), the figures for the Inhibition with Plasmodium falciparum [1], with Plasmodium falciparum [2] and in the assay on HepG2 were 93%, 94% and 1%, respectively.

`Nc1nc(N)c2c(Oc3cccnc3)cccc2n1`: the results for the Inhibition with Plasmodium falciparum [1], in the assay with Plasmodium falciparum [2] and in the assay with HepG2 were 93%, 0% and 65%, respectively.

Regarding `O=C(NCc1cccc2ccccc12)[C@@H]1CCCN1C(=O)c1ccc(O)c(-c2ccc(Cl)c(Cl)c2)c1`, the Inhibition came out at 98% in the assay on Plasmodium falciparum [1], 71% in the assay with Plasmodium falciparum [2] and 0% in the assay on HepG2.

For `CC1(C)N=C(N)N=C(N)N1c1ccc2ccccc2c1.Cl`, the Inhibition in the assay on Plasmodium falciparum [1] was 95%; with Plasmodium falciparum [2] it was 0%; in the assay with HepG2, 48%.

Regarding `Cc1ccc(O)cc1Nc1ccnc2ccc(-c3cccc(CNCCN(C)C)c3)cc12`, the figures for the Inhibition in the assay with Plasmodium falciparum [1], with Plasmodium falciparum [2] and with HepG2 were 100%, 46% and 0%, respectively.

Regarding `Cc1ccccc1C(O)CNc1ccnc(Nc2cccc(C#N)c2)n1` (configuration not stated), the figures for the Inhibition in the assay with Plasmodium falciparum [1], in the assay with Plasmodium falciparum [2] and in the assay on HepG2 were 94%, 12% and 22%, respectively.

As to `O=C(/C=C/c1ccc(Cl)c(Cl)c1)NCCCCCN1CCC(NC(=O)Nc2ccccc2F)CC1`, the values for the Inhibition in the assay on Plasmodium falciparum [1], with Plasmodium falciparum [2] and in the assay with HepG2 were 95%, 25% and 14%, respectively.

For `COc1ccc2c(c1)nc(CNC(=N)N)n2Cc1ccc(Cl)cc1.Cl`, the Inhibition was determined as 100% with Plasmodium falciparum [1], 99% in the assay on Plasmodium falciparum [2] and 12% in the assay on HepG2.

Consider `O=C(N[C@@H](CC1CCCCC1)C(=O)NC1CCCCCC1)c1ccc(O)c(-c2ccc(Cl)c(Cl)c2)c1`, for which the results for the Inhibition in the assay on Plasmodium falciparum [1], with Plasmodium falciparum [2] and in the assay with HepG2 were 99%, 100% and 0%, respectively.

`CCCNCc1ccc(-c2ccc(CN(CCOC)C(=O)c3ccc([N+](=O)[O-])c(C)c3)cc2)nc1.O=C(O)C(F)(F)F`: the Inhibition is listed as 97% in the assay on Plasmodium falciparum [1], 23% in the assay with Plasmodium falciparum [2] and 2% in the assay on HepG2.

`CCNC(=O)c1ccc2c(c1)c(C)c(C)n2Cc1ccc(F)cc1`: the values for the Inhibition in the assay on Plasmodium falciparum [1], with Plasmodium falciparum [2] and in the assay with HepG2 were 93%, 91% and 25%, respectively.

As for `Cc1cccc2nc(-c3ccc(-c4ccc(CNCCCNS(C)(=O)=O)cc4)s3)[nH]c12.O=C(O)C(F)(F)F`, the results for the Inhibition in the assay on Plasmodium falciparum [1], with Plasmodium falciparum [2] and with HepG2 were 99%, 4% and 13%, respectively.

For the compound `O=[N+]([O-])c1c(O)nc2c(c1O)CCC2`, the Inhibition with Plasmodium falciparum [1] is recorded as 97%; in the assay with Plasmodium falciparum [2], 1%; in the assay with HepG2 it was 9%.

On to `Cc1cc(NC(=O)Nc2ccc3nc(C)oc3c2)c2cc(Cl)ccc2n1`, for which the values for the Inhibition with Plasmodium falciparum [1], in the assay with Plasmodium falciparum [2] and in the assay on HepG2 were 100%, 57% and 0%, respectively.

Take `CCCCCCNc1cc(C)nc2ccc(OC)cc12.Cl`: the Inhibition came out at 100% in the assay with Plasmodium falciparum [1], 94% with Plasmodium falciparum [2] and 19% with HepG2.

`FC(F)(F)c1ccc2[nH]c(-c3ccc(-c4ccc(CNCc5ccccc5)cc4)cc3)nc2c1.O=C(O)C(F)(F)F`: the Inhibition worked out at 100% in the assay on Plasmodium falciparum [1], 96% in the assay with Plasmodium falciparum [2] and 22% with HepG2.

In the case of `NC(=O)C1CCN(Cc2cccc(-c3cccc(-c4nc5cc(F)ccc5[nH]4)c3)c2)CC1.O=C(O)C(F)(F)F`, the Inhibition in the assay on Plasmodium falciparum [1] was found to be 100%; in the assay with Plasmodium falciparum [2], 7%; in the assay on HepG2, 15%.

`CC(C)c1ccc(-c2nc3cc(Cl)cnc3[nH]2)cc1`: the Inhibition amounted to 87% in the assay on Plasmodium falciparum [1], 77% in the assay with Plasmodium falciparum [2] and 3% in the assay on HepG2.

`Cc1cc(Nc2ccc(C(C)(C)C)cc2)c2[nH]ncc2n1.Cl`: the Inhibition with Plasmodium falciparum [1] turned out to be 83%; with Plasmodium falciparum [2] it was 63%; with HepG2, 31%.

Take `O=C(CCC1CCCCC1=O)c1ccccc1` (configuration not stated): the figures for the Inhibition in the assay on Plasmodium falciparum [1], in the assay with Plasmodium falciparum [2] and in the assay with HepG2 were 91%, 3% and 0%, respectively.

Turning to `CC(C)c1ccc(NC(=O)c2ccc(C(=O)NC3CCN(Cc4ccsc4)C3)cc2)cc1.O=C(O)C(F)(F)F` (configuration not stated), the Inhibition in the assay with Plasmodium falciparum [1] is on record as 82%; with Plasmodium falciparum [2] it was 28%; in the assay with HepG2 it was 17%.

For `Cc1csc(NC(=O)c2cn(-c3ccccc3)nc2-c2cccs2)n1`, the Inhibition in the assay on Plasmodium falciparum [1] is 95%; in the assay with Plasmodium falciparum [2] it was 12%; in the assay with HepG2, 0%.

With `CN(C)CCN(C)Cc1ccc(-c2ccc(NC(=O)c3cccc(C#N)c3)cc2)cc1.O=C(O)C(F)(F)F`, the Inhibition in the assay on Plasmodium falciparum [1] was found to be 89%; in the assay with Plasmodium falciparum [2] it was 49%; in the assay on HepG2 it was 20%.

For the compound `N#Cc1ccccc1N1CCN(C2CCC(NC(=O)c3n[nH]c4cc(C(F)(F)F)ccc34)CC2)CC1` (configuration not stated), the Inhibition in the assay on Plasmodium falciparum [1] came to 84%; in the assay on Plasmodium falciparum [2] it was 34%; in the assay with HepG2, 15%.

As for `CCC(C)c1ccc(NC(=O)C(C)c2ccc([N+](=O)[O-])cc2)cc1` (configuration not stated), the Inhibition in the assay with Plasmodium falciparum [1] worked out at 100%; in the assay with Plasmodium falciparum [2] it was 100%; in the assay with HepG2, 14%.

`CCN(CC)CCOc1ccc(C(O)(C#CC(O)(c2ccccc2)c2ccc(OCCN(CC)CC)cc2)c2ccccc2)cc1` (configuration not stated): the Inhibition in the assay on Plasmodium falciparum [1] was determined as 99%; in the assay with Plasmodium falciparum [2] it was 99%; with HepG2, 81%.

Take `COc1ccc(-c2ccc(NC(=O)c3ccc(C#N)cc3)cc2)cc1CN(C)CCN(C)C.O=C(O)C(F)(F)F`: the Inhibition in the assay on Plasmodium falciparum [1] is given as 96%; in the assay with Plasmodium falciparum [2] it was 58%; in the assay on HepG2 it was 28%.

As for `O=C(/C=C/c1ccc(Cl)c(Cl)c1)NCCCCCN1CCCN(C(=O)Nc2cc(Cl)nc(Cl)c2)CC1`, the Inhibition stood at 100% with Plasmodium falciparum [1], 3% in the assay with Plasmodium falciparum [2] and 8% in the assay on HepG2.
